A short description of assay [1]: ATG_CRE_CIS: Attagene CIS-FACTORIAL HepG2 Assay for human cAMP Responsive Element (CRE) binding protein 3 (AID 2282926). To be noted: HepG2 CRE cis-reporter, Attagene multiplexed mRNA; actives raise or lower the signal. An outline of the steps:
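Capillary electrophoresis of 6-FAM-labelled, HpaI-digested PCR products quantified reporter transcripts. These came from HepG2 transiently transfected with cis-element reporters and exposed to test chemicals for 24 hours, with DMSO defining baseline activity.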

Assay [2] in a line: ATG_CMV_CIS: Attagene CIS-FACTORIAL HepG2 Assay for human CMV (Internal Marker) (AID 2282928).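 Note: endpoint acts as a background internal control marker rather than a target.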 To be noted: HepG2 CMV promoter reporter, transcription factor profiling; actives raise or lower the signal. An outline of the steps: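 24 h chemical treatment, HepG2 with transient multi-reporter transfection; RNA → oligo(dT) RT → PCR → 6-FAM extension → HpaI digest → CE fluorescence. Bidirectional fit, DMSO negative control.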

Assay [3] can be described thus: ATG_DR4_LXR_CIS: Attagene CIS-FACTORIAL HepG2 Assay for human Liver X Receptor (LXR), DR4 submotif (AID 2282929). The following applies: HepG2 Attagene DR4 cis-reporter, mRNA transcription; actives raise or lower the signal. An outline of the steps:
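Transiently transfected HepG2 liver cells; cis-regulated reporters; 24 h dosing. RT-PCR plus CE read-out of reporter mRNA. DMSO baseline, bidirectional curve fitting.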

Assay [4] has as its target Aryl hydrocarbon receptor (Homo sapiens) (UniProt P35869). Kind of assay: ATG_Ahr_CIS: Attagene CIS-FACTORIAL HepG2 Assay for human Aryl Hydrocarbon Receptor (Ahr) (AID 2282930). To be noted: HepG2 AhR cis-factorial reporter transcription; actives raise or lower the signal. An outline of the steps: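 HepG2 cells transiently transfected with cis-element-driven multiplexed reporter units; endogenous AhR activity read as reporter mRNA 24 h after dosing, via RT-PCR, 6-FAM labelling, HpaI digestion and capillary electrophoresis. Bidirectional fit relative to DMSO.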

Assay [5] can be described thus: ATG_AP_1_CIS: Attagene CIS-FACTORIAL HepG2 Assay for human Activator Protein 1 (AP-1) (AID 2282931). The following applies: HepG2 Attagene cis-factorial AP-1 reporter mRNA; actives raise or lower the signal. The method in brief: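 We transfected HepG2 cells transiently with a set of cis-regulated reporter transcription units, dosed them for 24 h, and quantified reporter mRNA via RT-PCR and capillary electrophoresis, scoring gain or loss of signal relative to DMSO.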

Assay [6] can be described thus: ATG_AP_2_CIS: Attagene CIS-FACTORIAL HepG2 Assay for human Activator Protein 2 (AP-2) (AID 2282932). To be noted: HepG2 AP-2 cis-reporter, Attagene transcription factor profiling; actives raise or lower the signal. An outline of the steps: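 Read-out: fluorescent reporter mRNA via RT-PCR and capillary electrophoresis, 24 h post-dose in transiently transfected HepG2. Endogenous factors drive cis-promoter reporters; gain or loss of signal fitted bidirectionally against DMSO.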

A short description of assay [7]: ATG_BRE_CIS: Attagene CIS-FACTORIAL HepG2 Assay for human Bone Morphogenetic Protein (BMP) Response Element (BRE) (AID 2282933). To be noted: HepG2 BMP response element reporter, Attagene transcription factor profiling; actives raise or lower the signal. The method in brief:
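Endogenous transcription factor activity at a BMP response element was monitored in transfected HepG2 cells 24 h after dosing. Fluorescent RT-PCR products were resolved by capillary electrophoresis, and activity was fitted in both directions versus DMSO.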

Assay [8] concerns the target Transcription factor E2F1 (Homo sapiens) (UniProt Q01094). Put plainly: ATG_E2F_CIS: Attagene CIS-FACTORIAL HepG2 Assay for human E2F Transcription Factor 1 (AID 2282935). To be noted: HepG2 Attagene cis-reporter, E2F reporter RNA transcripts; actives raise or lower the signal. The method in brief: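 Transient MRTU transfection of HepG2; 24 h compound exposure; RNA → oligo(dT) RT → PCR → FAM label → HpaI cut → CE fluorescence. Gain/loss of signal fit against DMSO.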

A short description of assay [9]: ATG_E_Box_CIS: Attagene CIS-FACTORIAL HepG2 Assay for human Enhancer Box (E-box) (AID 2282936). The following applies: HepG2 E-box cis-reporter transcription, actives raise or lower the signal. The method in brief:
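Transiently transfected HepG2, endogenous TF-driven reporters, 24 h dosing. Readout: RT-PCR plus capillary electrophoresis of fluorescent reporter fragments. Gain or loss of signal fitted bidirectionally against DMSO baseline.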

Assay [10] in a line: ATG_M_61_CIS: Attagene CIS-FACTORIAL HepG2 Assay for M61 Transcription Factor (Internal Marker) (AID 2282937). The following applies: HepG2 Attagene CIS-FACTORIAL M61 internal marker reporter; actives raise or lower the signal. An outline of the steps: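 Multiplexed reporter mRNA assay, HepG2 human hepatoma cells, 24 h treatment. Signal: FAM-labelled, HpaI-digested RT-PCR fragments by CE. Fit: bidirectional, baseline DMSO.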

Assay [11] is described as follows: ATG_EGR_CIS: Attagene CIS-FACTORIAL HepG2 Assay for human Early Growth Response 1 (EGR1) (AID 2282938). The following applies: HepG2 Attagene CIS-FACTORIAL EGR reporter mRNA; actives raise or lower the signal. An outline of the steps:
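Multiplexed cis-reporter system in human hepatoma HepG2 cells, transiently transfected. Cells are dosed for 24 h; reporter transcripts are amplified, fluorescently tagged and sized by capillary electrophoresis, with DMSO as negative control.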

Assay [12] in a line: ATG_M_19_CIS: Attagene CIS-FACTORIAL HepG2 Assay for M19 Transcription Factor (Internal Marker) (AID 2282939). To be noted: HepG2 Attagene CIS-FACTORIAL M19 internal marker reporter; actives raise or lower the signal. An outline of the steps: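 Background-control endpoint from a multiplexed HepG2 reporter panel. Cells carrying cis-regulated reporter constructs are treated 24 h, then reporter transcripts are amplified, fluorescently labelled and sized by capillary electrophoresis. DMSO defines baseline.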

Assay [13] is described as follows: ATG_ERE_CIS: Attagene CIS-FACTORIAL HepG2 Assay for Estrogen Response Element (ERE) (AID 2282940). To be noted: HepG2 ERE cis-reporter, Attagene RNA transcript; actives raise or lower the signal. The method in brief: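 Cells used were human hepatoma HepG2, transfected with multiple reporter transcription units under cis-regulatory promoters. Reporter mRNA, read 24 h post-dosing via fluorescent RT-PCR products on capillary electrophoresis, was fitted bidirectionally relative to DMSO.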

The nature of assay [14]: ATG_Ets_CIS: Attagene CIS-FACTORIAL HepG2 Assay for human Erythroblast Transformation Specific (ETS) (AID 2282941). The following applies: HepG2 ETS cis-reporter transcription, actives raise or lower the signal. An outline of the steps: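 Cis-regulated reporter mRNA induction in HepG2 (transient transfection), 24 h exposure, RT-PCR plus capillary electrophoresis detection; DMSO serves as negative control and baseline.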

For assay [15], the target named is Hepatocyte nuclear factor 3-beta (Homo sapiens) (UniProt Q9Y261). Put plainly: ATG_FoxA2_CIS: Attagene CIS-FACTORIAL HepG2 Assay for human Forkhead box A2 (FOXA2) (AID 2282942). The following applies: HepG2 cis-reporter transcription factor activity, 24 h; actives raise or lower the signal. The method in brief:
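Multiplexed cis-element reporter assay in transiently transfected HepG2. Twenty-four hours post-dosing, RNA was reverse-transcribed, amplified, FAM-labelled, HpaI-digested and separated by CE. Activity gain or loss relative to DMSO.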

Assay [16] in a line: ATG_FoxO_CIS: Attagene CIS-FACTORIAL HepG2 Assay for human Forkhead box O (FoxO) (AID 2282943). The following applies: HepG2 Attagene cis-reporter, FoxO element, mRNA; actives raise or lower the signal. The method in brief:
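HepG2 cells transiently transfected with cis-element-driven reporter units report endogenous FoxO activity. After 24 h chemical exposure, reporter mRNA quantified by RT-PCR, fluorescent labeling, HpaI digestion and capillary electrophoresis; bidirectional fit versus DMSO.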

Assay [17] is described as follows: ATG_GATA_CIS: Attagene CIS-FACTORIAL HepG2 Assay for human GATA Binding Protein (AID 2282944). The following applies: HepG2 GATA cis-element reporter, Attagene multiplex mRNA; actives raise or lower the signal. An outline of the steps:
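Endogenous transcription factor activity was captured through cis-promoter-driven reporters in transfected HepG2 cells. After 24 h exposure, reporter transcripts were quantified by RT-PCR with fluorescent capillary electrophoresis, and responses fitted both directions against DMSO.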

Assay [18] is described as follows: ATG_GLI_CIS: Attagene CIS-FACTORIAL HepG2 Assay for human Zinc Finger Protein GLI1 (AID 2282945). To be noted: HepG2, Attagene cis-factorial reporter mRNA, GLI element; actives raise or lower the signal. The method in brief:
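Transiently transfected HepG2 cells report endogenous transcription factor activity via cis-element-driven reporter units. After 24 h compound exposure, reporter mRNA was measured by RT-PCR with capillary electrophoresis; bidirectional fitting against DMSO baseline.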

The target of assay [19] is CCAAT/enhancer-binding protein beta (Homo sapiens) (UniProt P17676). Kind of assay: ATG_C_EBP_CIS: Attagene CIS-FACTORIAL HepG2 Assay for human CCAAT/Enhancer Binding Protein (C/EBP) beta (AID 2282927). To be noted: HepG2 Attagene cis-factorial transcription factor reporter; actives raise or lower the signal. The method in brief:
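HepG2 transiently transfected with multiplexed reporter units under cis-regulatory promoters reporting endogenous C/EBPb activity. After 24 h exposure, reporter mRNA assayed by RT-PCR, fluorescent labelling, HpaI digestion and capillary electrophoresis; bidirectional fitting versus DMSO.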

Assay [20] addresses Retinoic acid receptor alpha (Homo sapiens) (UniProt P10276). Kind of assay: ATG_DR5_RAR_CIS: Attagene CIS-FACTORIAL HepG2 Assay for human Retinoic Acid Receptor Alpha (RARE), DR5 submotif (AID 2282934). The following applies: HepG2 Attagene cis-factorial RARE DR5 reporter, mRNA; actives raise or lower the signal. The method in brief:
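HepG2 cells transiently transfected with multiplexed reporter units; DR5 cis-element drives reporter through endogenous transcription factors. After 24 h dosing, reporter mRNA quantified by RT-PCR, fluorescent labeling, HpaI digestion and capillary electrophoresis; bidirectional fitting versus DMSO.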

The source made the active and inactive calls. Rule for the calls: active = hit-call score of the fitted dose curve at least 0.9, where 1 is the maximum; inactive = score below 0.9.

Sequence of Transcription factor E2F1 (Homo sapiens) (Q01094 whole entry, looked up): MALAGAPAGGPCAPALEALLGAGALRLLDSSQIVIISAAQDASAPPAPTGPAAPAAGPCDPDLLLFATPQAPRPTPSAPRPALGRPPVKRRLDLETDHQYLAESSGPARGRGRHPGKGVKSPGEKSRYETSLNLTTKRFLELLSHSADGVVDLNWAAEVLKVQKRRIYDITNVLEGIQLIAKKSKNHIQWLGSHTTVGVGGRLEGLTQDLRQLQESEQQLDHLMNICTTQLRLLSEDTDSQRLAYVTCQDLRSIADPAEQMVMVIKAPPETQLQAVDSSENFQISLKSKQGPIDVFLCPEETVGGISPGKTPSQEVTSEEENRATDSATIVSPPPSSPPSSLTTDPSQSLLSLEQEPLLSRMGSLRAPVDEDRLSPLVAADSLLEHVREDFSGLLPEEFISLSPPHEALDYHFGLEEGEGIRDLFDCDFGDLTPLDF
Sequence of Aryl hydrocarbon receptor (Homo sapiens) (P35869 whole entry, looked up): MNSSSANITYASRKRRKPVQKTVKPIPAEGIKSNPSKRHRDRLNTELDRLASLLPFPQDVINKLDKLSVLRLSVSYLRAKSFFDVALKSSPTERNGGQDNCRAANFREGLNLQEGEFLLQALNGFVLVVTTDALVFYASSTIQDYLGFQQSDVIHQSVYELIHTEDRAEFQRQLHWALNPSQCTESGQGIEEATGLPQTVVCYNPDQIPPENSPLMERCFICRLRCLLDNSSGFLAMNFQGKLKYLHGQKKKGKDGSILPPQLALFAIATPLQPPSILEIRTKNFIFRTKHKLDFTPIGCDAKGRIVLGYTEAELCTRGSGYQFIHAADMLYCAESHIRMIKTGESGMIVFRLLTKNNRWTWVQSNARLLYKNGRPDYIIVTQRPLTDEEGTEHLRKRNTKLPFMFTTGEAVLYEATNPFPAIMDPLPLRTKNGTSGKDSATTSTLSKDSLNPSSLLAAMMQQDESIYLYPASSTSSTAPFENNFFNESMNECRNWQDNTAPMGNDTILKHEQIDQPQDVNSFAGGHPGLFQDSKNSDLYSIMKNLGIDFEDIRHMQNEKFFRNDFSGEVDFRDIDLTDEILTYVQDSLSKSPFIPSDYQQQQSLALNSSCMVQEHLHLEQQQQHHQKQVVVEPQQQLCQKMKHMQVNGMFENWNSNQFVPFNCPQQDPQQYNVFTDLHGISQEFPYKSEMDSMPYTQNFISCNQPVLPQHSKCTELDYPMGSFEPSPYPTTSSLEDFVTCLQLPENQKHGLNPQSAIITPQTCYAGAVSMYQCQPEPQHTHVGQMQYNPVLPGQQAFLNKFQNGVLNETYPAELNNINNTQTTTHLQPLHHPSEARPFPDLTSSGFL
Sequence of Hepatocyte nuclear factor 3-beta (Homo sapiens) (Q9Y261 whole entry, looked up): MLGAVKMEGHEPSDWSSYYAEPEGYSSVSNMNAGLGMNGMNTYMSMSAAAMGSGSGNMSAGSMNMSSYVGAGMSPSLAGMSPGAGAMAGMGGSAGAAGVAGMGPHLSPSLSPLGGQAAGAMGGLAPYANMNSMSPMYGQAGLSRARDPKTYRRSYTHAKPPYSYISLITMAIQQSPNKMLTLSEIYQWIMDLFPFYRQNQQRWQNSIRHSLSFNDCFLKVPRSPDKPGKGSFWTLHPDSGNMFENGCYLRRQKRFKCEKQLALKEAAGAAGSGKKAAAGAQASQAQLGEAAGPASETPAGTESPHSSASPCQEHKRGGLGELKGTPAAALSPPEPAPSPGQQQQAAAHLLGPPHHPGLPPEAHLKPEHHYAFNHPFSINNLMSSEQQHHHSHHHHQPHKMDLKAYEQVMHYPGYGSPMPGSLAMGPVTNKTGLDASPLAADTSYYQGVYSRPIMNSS
Sequence of Retinoic acid receptor alpha (Homo sapiens) (P10276 whole entry, looked up): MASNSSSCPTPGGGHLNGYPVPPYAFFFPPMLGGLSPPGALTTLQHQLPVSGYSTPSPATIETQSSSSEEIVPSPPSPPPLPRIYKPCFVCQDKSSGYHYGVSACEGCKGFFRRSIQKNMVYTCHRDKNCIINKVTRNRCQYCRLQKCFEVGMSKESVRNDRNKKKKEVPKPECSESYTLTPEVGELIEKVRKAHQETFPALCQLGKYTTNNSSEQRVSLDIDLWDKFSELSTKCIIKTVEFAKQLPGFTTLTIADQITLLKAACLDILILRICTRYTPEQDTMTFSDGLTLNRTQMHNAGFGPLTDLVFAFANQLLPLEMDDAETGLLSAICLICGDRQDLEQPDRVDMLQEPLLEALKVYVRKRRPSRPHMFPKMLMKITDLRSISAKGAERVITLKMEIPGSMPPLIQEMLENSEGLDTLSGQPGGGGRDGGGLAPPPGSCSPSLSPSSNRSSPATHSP
Sequence of CCAAT/enhancer-binding protein beta (Homo sapiens) (P17676 whole entry, looked up): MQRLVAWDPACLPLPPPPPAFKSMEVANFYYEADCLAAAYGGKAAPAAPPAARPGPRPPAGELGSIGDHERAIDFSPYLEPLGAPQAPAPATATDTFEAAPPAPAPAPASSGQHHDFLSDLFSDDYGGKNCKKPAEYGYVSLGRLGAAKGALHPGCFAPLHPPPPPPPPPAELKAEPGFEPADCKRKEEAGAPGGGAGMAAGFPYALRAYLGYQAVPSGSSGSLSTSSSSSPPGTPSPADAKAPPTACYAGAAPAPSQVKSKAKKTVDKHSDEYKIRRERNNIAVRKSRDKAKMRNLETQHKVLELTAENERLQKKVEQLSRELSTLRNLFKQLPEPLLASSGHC

What is called AC50 is the concentration giving half of the maximal activity seen. Regarding `ClC1=C(Cl)[C@]2(Cl)[C@H]3[C@H]([C@@H]4C=C[C@H]3C4)[C@@]1(Cl)C2(Cl)Cl`, the result in assay [1], in assay [4], in [6], in assay [7], in [8] and in [9] was inactive. Further, the result in [10], in [12], in [14], in assay [15], in [16] and in assay [17] was inactive. The outcome in assay [18] was inactive. Further, the AC50 in assay [2] was 45.6 µM (active); in assay [3] it was 25.9 µM (active); in assay [5], 46.9 µM (active); in [11], 33.4 µM (active); in assay [13], 16.1 µM (active).

Turning to `Clc1ccccc1Cl`, the result in assay [1], in [19], in assay [2], in assay [3], in assay [4] and in [7] was inactive. For the same compound, the call in assay [20], in assay [8], in assay [9], in assay [10], in assay [11] and in assay [12] was inactive. Further, the call in [14], in assay [15], in assay [16], in assay [17] and in [18] was inactive.

In the case of `Brc1ccc(Oc2ccccc2)cc1`, the call in [1], in assay [19], in assay [2], in assay [4], in assay [7] and in assay [8] was inactive. The result in [9], in [10], in assay [11], in assay [12], in assay [14] and in assay [15] was inactive. Moreover, the call in assay [16], in assay [17] and in [18] was inactive. The AC50 in assay [3] was 155 µM (active); in [13] it was 50.8 µM (active).

As to `c1ccc(N=Nc2ccccc2)cc1`, the call in [1], in assay [2], in assay [5], in assay [7], in assay [20] and in assay [8] was inactive. Besides, the result in assay [9], in [10], in [11], in assay [12], in assay [14] and in assay [15] was inactive. For the same compound, the call in [16], in [17] and in [18] was inactive. For the same compound, the AC50 in [3] is 100 µM (active); in assay [4], 125 µM (active).

These data come from PubChem BioAssay (EPA / NIEHS).
